Where “and” joins values, the source holds several entries; their conditions need not be identical. Equal entries are not always repeated. Unmarked numbers belong to inactive results. Entries that show only a call come without a potency. Calls of active or inactive are those of the source. Calls come from the whole dose curve.
These molecules were tested against Estrogen receptor (Homo sapiens) (UniProt P03372) (assay: qHTS assay to identify small molecule agonists of the estrogen receptor alpha (ER-alpha) signaling pathway in the presence of an antagonist (AID 1259383; note: nearly all actives have a fitted effect of over 15% in size; for activation: top concentration of the series differs between compounds)). Settings: VM7Luc4E2 cells, ERE-luciferase, +ICI-182,780, 22 h; series mostly up to 92.4 µM.
Estrogen receptor (Homo sapiens), sequence (P03372 whole entry, looked up): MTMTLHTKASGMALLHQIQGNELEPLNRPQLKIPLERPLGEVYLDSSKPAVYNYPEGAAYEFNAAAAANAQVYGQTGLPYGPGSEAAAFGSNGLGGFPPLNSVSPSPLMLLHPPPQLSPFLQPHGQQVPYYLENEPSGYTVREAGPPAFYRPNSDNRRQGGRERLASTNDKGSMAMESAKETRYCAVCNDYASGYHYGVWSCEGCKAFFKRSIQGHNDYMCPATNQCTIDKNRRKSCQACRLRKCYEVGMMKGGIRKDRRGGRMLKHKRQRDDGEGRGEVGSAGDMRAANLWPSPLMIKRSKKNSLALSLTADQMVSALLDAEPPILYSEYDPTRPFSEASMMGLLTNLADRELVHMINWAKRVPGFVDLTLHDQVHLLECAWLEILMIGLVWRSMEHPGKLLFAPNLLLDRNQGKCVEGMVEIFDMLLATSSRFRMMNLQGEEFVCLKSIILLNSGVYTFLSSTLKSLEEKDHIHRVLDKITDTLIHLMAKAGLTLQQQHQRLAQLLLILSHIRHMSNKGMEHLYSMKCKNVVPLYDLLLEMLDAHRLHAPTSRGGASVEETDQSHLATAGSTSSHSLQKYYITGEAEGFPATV
From the text: National Center for Advancing Translational Sciences [NCATS] NIH Chemical Genomics Center [NCGC] U.S. Environmental Protection Agency [EPA] National Institutes of Environmental Health Sciences [NIEHS] National Toxicology Program [NTP] Assay overview: Estrogen receptor (ER), a member of nuclear hormone receptor plays an important role in development, metabolic homeostasis and reproduction. Two subtypes of ER, ER-alpha and ER-beta, have similar expression patterns with some uniqueness in both types. Endocrine disrupting chemicals (EDCs) and their interactions with steroid hormone receptors like ER causes disruption of normal endocrine function. Therefore, it is important to understand the effect of environmental chemicals in ER signaling pathway. For identifying ER agonists, VM7Luc4E2 cell line has been used in the current assay. VM7Luc4E2 cell line (provided by Denison MS, University of California) endogenously expresses full-length ER-alpha and is stably transfected with a plasmid containing four estrogen responsive elements (ERE) upstream of a luciferase reporter gene. This current screening for measuring luciferase reporter gene activity using VM7Luc4E2 cells against Tox21 10K library collection is a confirmation study on agonist mode screening in presence of ER-antagonist (ICI-182,780) at 10.0nM final concentration.
Assay Protocol Summary: VM7Luc4E2 cells were cultured in phenol red free assay medium containing 10% charcoal stripped FBS for 5 days prior to the assay. The cells were dispensed at 4,000 cells in 4uL of assay medium per well into white wall/solid-bottom 1536-well plates (Corning Life Sciences, Corning, NY) using a Multidrop Combi (Thermo Fisher Scientific Inc., Waltham, MA) dispenser. After the assay plates were incubated at 37C and 5% CO2 for 24hr, 1uL of 10.0nM (final concentration) ICI-182,780 or assay buffer was added using two separate tips of Flying Reagent Dispenser (FRD, Aurora Discovery, San Diego, CA). Then 23nL of compounds dissolved in DMSO at 15 concentrations and positive controls or DMSO only was transferred to the assay plates by a Pintool station (Wako, San Diego, CA). The assay plates were incubated at 37C and 5% CO2 for 22hr. For luciferase read, 4uL/well ONE-Glo reagent (Promega Corporation, Madison, WI) was added to each well using FRD and after 30min incubation at room temperature, luminescence signal was measured on ViewLux plate reader (PerkinElmer, Shelton, CT).
In the case of `NC(=O)Nc1ccccc1`, the Potency is reported as “inactive”. For `CC(C)(C)c1nnc(NS(=O)(=O)c2ccccc2)s1`, the Potency was “inactive”. `Cc1c(NC(C)C)c(=O)n(-c2ccccc2)n1C` was tested, and the Potency was “inactive”. With `CC/C=C\CCOC(C)=O` the Potency was “inactive”. In the case of `CCCCCSCCCCC`, the Potency is reported as “inactive”. For `CC(C[N+](C)(C)C)OC(N)=O` (stereo not given), the Potency was “inactive”. With `CC(=O)OCC(CCn1cnc2cnc(N)nc21)COC(C)=O` the Potency was “inactive”. For `O=C1CCCN1C1CCCCC1`, the Potency was “inactive”. For `C=COCC1CCC(CO)CC1` (stereo not given), the Potency was “inactive”. For `COc1ccccc1OCC(O)CN1CCN(CC(=O)Nc2c(C)cccc2C)CC1` (stereo not given), the Potency was “inactive”. In the case of `CC(C)c1cc2c(cc1S(=O)(=O)O)[C@@]1(C)CCC[C@@](C)(C(=O)O)[C@@H]1CC2`, the Potency is reported as “inactive”. In the case of `O=C(O)CCCl`, the Potency is reported as “inactive”. In the case of `COC(=O)c1c(Cl)c(Cl)c(C(=O)OC)c(Cl)c1Cl`, the Potency is reported as “inactive”. `CS(=O)(=O)O` was tested, and the Potency was “inactive”. In the case of `CCSC(=O)N(CC(C)C)CC(C)C`, the Potency is reported as “inactive”. With `NC(CSCC(=O)O)C(=O)O` (stereo not given) the Potency was “inactive”. In the case of `CC(=O)Nc1c(I)cc(I)c(C(=O)O)c1I`, the Potency is reported as “inactive”. For `CC(C)(O)C#CC(C)(C)O`, the Potency was “inactive”. With `FC1(F)C(F)(F)C(F)(F)C2(F)C(F)(F)C(F)(F)C(F)(F)C(F)(F)C2(F)C1(F)F` (stereo not given) the Potency was “inactive”. With `Cc1ccc(C#N)cc1` the Potency was “inactive”. `CN(C)CCCSc1ccccc1NC(=O)/C=C/c1ccccc1` was tested, and the Potency was “inactive”. With `O=[N+]([O-])c1ccc(F)cc1F` the Potency was “inactive”. In the case of `CCN1CCC[C@H]1CNC(=O)c1c(O)c(Cl)cc(Cl)c1OC`, the Potency is reported as “inactive”. `c1ccc([C@H]2CN3CCSC3=N2)cc1` was tested, and the Potency was “inactive”. In the case of `CCCCCCOC(=O)CCCCC(=O)OCCCCCC`, the Potency is reported as “inactive”. `CC(C(=O)O)c1ccc(CC2CCCC2=O)cc1` (stereo not given) was tested, and the Potency was “inactive”. With `CC(C)(CC(=O)O)C(=O)O` the Potency was “inactive”. With `CCC(C)C1CCCCC1=O` (stereo not given) the Potency was “inactive”. `NS(=O)(=O)c1cc2c(cc1Cl)NC(C1CC3C=CC1C3)NS2(=O)=O` (stereo not given) was tested, and the Potency was “inactive”. With `CCn1ccnc1CC1COc2ccccc2O1` (stereo not given) the Potency was “inactive”. With `O=C1CC2CC1C1CCCC21` (stereo not given) the Potency was “inactive”. For `O=c1cc(-c2ccccc2)oc2ccccc12`, the Potency was 2.73 µM (active) and 4.06 µM (active). With `CCCCC(CC)COC(=O)c1ccccc1O` (stereo not given) the Potency was “inactive”. In the case of `Cc1cccn2c(=O)c(-c3nnn[nH]3)cnc12`, the activation is reported as -1.22% [at 19 µM]. For `Nc1cc(=O)[nH]c(N)n1`, the Potency was “inactive”. For `Cc1sccc1Br`, the Potency was “inactive”. In the case of `Cc1c(O)cccc1O`, the Potency is reported as “inactive”. `c1ccc(CC2=NCCN2)cc1` was tested, and the Potency was “inactive”. In the case of `CO[Si](CCCOCC1CO1)(OC)OC` (stereo not given), the Potency is reported as “inactive”. For `CC(=O)Nc1ccc(S(N)(=O)=O)cc1`, the Potency was “inactive”.
Potency is the fitted concentration of half-maximal effect.
